PubChem BioAssay

Legend:
[1] = molecular target: Tumor necrosis factor receptor superfamily member 10B (Homo sapiens) (UniProt O14763); assay: caspase-8 TRAIL sensitization, hit retest, confirmation, cell-based, NB7+caspase-8, with/without TRAIL, luminescence panel (AID 651596); conditions: NB7 neuroblastoma + caspase-8, TRAIL sensitization, luminescence viability, with TRAIL, mean of runs, at 10 µM, stronger effect = higher value
[2] = as above; conditions: NB7 neuroblastoma + caspase-8, without TRAIL, luminescence viability, without TRAIL, mean of runs, at 10 µM

Sequence of Tumor necrosis factor receptor superfamily member 10B (Homo sapiens) (O14763 whole entry, looked up): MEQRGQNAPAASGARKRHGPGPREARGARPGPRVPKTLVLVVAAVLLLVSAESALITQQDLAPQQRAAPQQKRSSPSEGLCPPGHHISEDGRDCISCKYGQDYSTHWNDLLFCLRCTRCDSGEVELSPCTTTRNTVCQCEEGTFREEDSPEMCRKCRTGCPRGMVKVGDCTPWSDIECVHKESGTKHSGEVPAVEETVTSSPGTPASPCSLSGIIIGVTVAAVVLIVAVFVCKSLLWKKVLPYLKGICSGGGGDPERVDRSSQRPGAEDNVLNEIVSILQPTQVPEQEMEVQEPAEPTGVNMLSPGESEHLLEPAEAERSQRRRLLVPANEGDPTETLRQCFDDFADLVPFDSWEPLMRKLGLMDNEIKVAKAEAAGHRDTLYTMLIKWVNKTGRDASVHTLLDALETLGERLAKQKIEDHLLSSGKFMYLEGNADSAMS

## C/C(=N\NC(=O)c1ccn(C)n1)c1cccc(NC(=O)c2ccc(C)s2)c1
[1]
  activity: 48.5%
[2]
  activity: 45.5%

## CC(C)OC(=O)Nc1ccc2c(c1)N(C(=O)N1CCN(C)CC1)c1ccccc1CC2
[1]
  activity: 86.2%
[2]
  activity: 84.2%

## CC(C)(C)C(=O)Nc1cccc(-c2nc3ccccc3c(=O)o2)c1
[1]
  activity: 59.2%
[2]
  activity: 61.9%

## Cc1noc(N)c1C(=O)Nc1ccc(C(C)(C)C)cc1
[1]
  activity: 46.1%
[2]
  activity: 48.9%

## Cc1ccn2cc(-c3cccc(NC(=O)CCC(=O)O)c3)nc2c1
[1]
  activity: 70.5%
[2]
  activity: 60.1%

## CCCCCCCCC(c1nc2ccccc2[nH]1)N1CCN=C1c1cc2ccccc2[nH]1 (stereo unspecified)
[1]
  activity: 54.9%
[2]
  activity: 84.8%

## COc1cccc(-c2noc(-c3ccc4c(c3)OCO4)n2)c1
[1]
  activity: 65.7%
[2]
  activity: 62.5%

## COC(=O)[C@@H]1Cc2c([nH]c3ccccc23)C(C)(C)N1C(=O)CCl
[1]
  activity: 99%
[2]
  activity: 98%

## COC(=O)c1ccc(-c2nc3ccccc3[nH]2)cc1
[1]
  activity: 80.7%
[2]
  activity: 84.4%

## CCOc1cc(/C=N\NC(=O)c2ccc(NC(=O)C(C)(C)C)cc2)ccc1OC(=O)c1cccc(C)c1
[1]
  activity: 73.5%
[2]
  activity: 47.2%

## Cc1ccc(NC(=O)Cn2ncc(Cl)c(Cl)c2=O)cc1S(=O)(=O)N1CCCCC1
[1]
  activity: 86.5%
[2]
  activity: 99.5%

## CCOC(=O)Cc1csc(NC(=S)NC(=O)c2ccc(C)cc2)n1
[1]
  activity: 84.9%
[2]
  activity: 84.6%

## O=c1[nH]c(/C(=N\O)c2ccccc2)no1
[1]
  activity: 88.8%
[2]
  activity: 89.6%

## O=S1(=O)N=C(Nc2nc3c(s2)CCCC3)c2ccccc21
[1]
  activity: 75.7%
[2]
  activity: 81.4%

## Clc1ccc(-c2nc3n(n2)Cc2ccccc2-3)cc1
[1]
  activity: 65.8%
[2]
  activity: 76.6%

## Cc1ccnc(NC(=O)c2ccc3c(c2)OCO3)c1
[1]
  activity: 82.5%
[2]
  activity: 82.9%

## O=C(/C=C/c1ccc(Cl)cc1Cl)N1CCc2ccccc21
[1]
  activity: 47.9%
[2]
  activity: 51.4%

## CCOC(=O)c1c(NC(=O)COc2ccccc2OCC)sc2c1CC(C)(C)NC2(C)C
[1]
  activity: 95.8%
[2]
  activity: 99.3%

## N#C/C(=C(/O)c1ccc([N+](=O)[O-])s1)c1nc2ccccc2[nH]1
[1]
  activity: 36.3%
[2]
  activity: 25%

## O=C(Nc1cc(C(F)(F)F)cc(C(F)(F)F)c1)Nc1cnn(-c2ccc([N+](=O)[O-])cc2)c1C(F)(F)F
[1]
  activity: 74.2%
[2]
  activity: 63%

## CCc1ccc2nc(N(CCCN(C)C)C(=O)c3ccc(S(=O)(=O)N4CCc5ccccc5C4)cc3)sc2c1
[1]
  activity: 68.4%
[2]
  activity: 64%

## Cn1nccc1C(=O)Oc1cccc(/C=N/NC(=O)c2ccccc2O)c1
[1]
  activity: 44.5%
[2]
  activity: 13.6%

## Cc1ccc2nc(-c3ccccn3)oc2c1
[1]
  activity: 75.3%
[2]
  activity: 64.1%

## O=C(CCl)N(c1ccccc1)c1c[nH]c2ccccc12
[1]
  activity: 99.5%
[2]
  activity: 99%

## COc1ccc(-c2ccc3c(c2)S(=O)(=O)c2cccc(C(=O)NCCOc4ccccc4Cl)c2C3=O)cc1OC
[1]
  activity: 91.2%
[2]
  activity: 77.8%

## Cc1ccc(/C(N)=N/OC(=O)c2ccc(F)cc2)cc1
[1]
  activity: 96.3%
[2]
  activity: 92.5%

## Cc1cccc2sc(NNC(=O)c3ccc(S(=O)(=O)N4CCCC(C)C4)cc3)nc12 (stereo unspecified)
[1]
  activity: 51.8%
[2]
  activity: 42.3%

## CCOC(=O)c1cccc(N2C(N)=NC(N)=NC2(C)C)c1
[1]
  activity: 52.6%
[2]
  activity: 69.5%

## COC(=O)c1ccc(-c2nc3cc(N)ccc3o2)cc1
[1]
  activity: 61.9%
[2]
  activity: 44.6%

## C(=N\Nc1nncc2ccccc12)/c1ccccc1
[1]
  activity: 88.2%
[2]
  activity: 87.7%

## Cn1c(-c2ccccc2)cc2onc(-c3ccccc3)c2c1=O
[1]
  activity: 85.5%
[2]
  activity: 85.7%

## CCN(CC(=O)N1CCc2ccccc2C1)S(=O)(=O)c1ccc2ccccc2c1
[1]
  activity: 42.7%
[2]
  activity: 62.5%

## CCOc1ccc(-c2c(C#N)c(N)nc3c2c(=O)n(C)c(=O)n3C)cc1OC
[1]
  activity: -4.4%
[2]
  activity: -21.2%

## CS(=O)(=O)Nc1cccc(NC(=O)C2Cc3c(-c4ccco4)ccnc3O2)c1 (stereo unspecified)
[1]
  activity: 35.7%
[2]
  activity: 27.8%

## Cc1ccc(C2CC2c2n[nH]c(=S)n2-c2ccc(Cl)cc2)cc1 (stereo unspecified)
[1]
  activity: 63%
[2]
  activity: 45.3%

## COCCNC(=O)c1ccc2c3n(nc2c1)-c1ccccc1CO3
[1]
  activity: 67.6%
[2]
  activity: 82%

## CCOc1ccc(-c2cc(C(=O)N/N=C/c3cccnc3)c3ccccc3n2)cc1
[1]
  activity: 74.2%
[2]
  activity: 74.4%

## O=C(NCCO)c1ccc2c3n(nc2c1)-c1ccccc1CO3
[1]
  activity: 78.9%
[2]
  activity: 78.8%

## CCN(CC)CCN1C(=O)/C(=C\c2ccc(Cl)c([N+](=O)[O-])c2)SC1=Nc1ccc(OC)cc1
[1]
  activity: 82.2%
[2]
  activity: 97.3%

## c1ccc(CSc2ccc(-c3ccco3)nn2)cc1
[1]
  activity: 57.6%
[2]
  activity: 45.9%

## COc1ccc(NC(=O)c2ccc3c(c2)OCCO3)cc1OC
[1]
  activity: 51.8%
[2]
  activity: 51.2%

## c1ccc2nc3c(nc2c1)[nH]c1ccccc13
[1]
  activity: 45.7%
[2]
  activity: 44.5%

## COc1ccc(Oc2c(Cl)cnn(-c3ccccc3)c2=O)cc1
[1]
  activity: 98.4%
[2]
  activity: 94.4%

## O=C(Nc1cc2ccccc2oc1=O)c1ccccc1
[1]
  activity: 54.1%
[2]
  activity: 52%

## NC(Cc1ccc(C(F)(F)F)cc1)c1csc(NC(=O)Nc2ccccc2Cc2ccccc2)n1 (stereo unspecified)
[1]
  activity: 75%
[2]
  activity: 96.2%

## COc1cccc(/C=C2/Sc3ccc(C(=O)NCCN4CCCCCC4)cc3NC2=O)c1
[1]
  activity: 36%
[2]
  activity: 73.3%

## Cc1ccc(NC(=S)c2nc3ccccc3s2)cc1
[1]
  activity: 30.7%
[2]
  activity: 33.8%

## O=C(Nc1cccc(Cl)c1)c1nc[nH]c1C(=O)NCCCNC(=O)c1[nH]cnc1C(=O)Nc1cccc(Cl)c1
[1]
  activity: 45.5%
[2]
  activity: 77.4%

## COc1ccc(S(=O)(=O)N2CCN(c3ccc4nnc(-c5ccccc5)n4n3)CC2)cc1
[1]
  activity: 58%
[2]
  activity: 66.5%

## COc1ccc(-c2cc3nc[nH]c(=O)c3s2)cc1
[1]
  activity: 61.5%
[2]
  activity: 58.2%

## Cc1cc(Br)c(OCc2ccc(C(=O)N/N=C/c3ccc[nH]3)cc2)c(Br)c1
[1]
  activity: 72.8%
[2]
  activity: 86.5%

## O=C(Nc1nc(=O)c2ccccc2s1)c1ccc(Cl)cc1
[1]
  activity: 66.1%
[2]
  activity: 72.6%

## Cc1cc(N)n2nc(-c3ccccc3)cc2n1
[1]
  activity: 77.2%
[2]
  activity: 68.2%

## COc1ccc(C=C2C=C(C(C)(C)C)C(=O)C(C(C)(C)C)=C2)cc1OC
[1]
  activity: 93.4%
[2]
  activity: 98.8%

## COc1ccc(C(=O)NNC(=S)NC(=O)/C=C/c2cccs2)cc1
[1]
  activity: 36.2%
[2]
  activity: 42.2%

## Nc1ccccc1C(=O)NN=Cc1cccnc1
[1]
  activity: 63.5%
[2]
  activity: 58.7%

## FC(F)(F)c1cccc(-c2nc3nc(Cl)c(Cl)nc3[nH]2)c1
[1]
  activity: 57.3%
[2]
  activity: 42.6%

## COc1cccc(N2C(N)=NC(N)=NC2(C)C)c1
[1]
  activity: 79.7%
[2]
  activity: 85%

## COc1ccc(C(=O)O/N=C(\N)Cc2ccc(Cl)cc2)cc1OC
[1]
  activity: 99.3%
[2]
  activity: 95.8%

## O=S(=O)(c1ccc2c(c1)C(=NO)c1cc(S(=O)(=O)N3CCCCC3)ccc1-2)N1CCCCC1
[1]
  activity: 98.8%
[2]
  activity: 99.3%

## Clc1ccccc1Nc1nnc(-c2ccncc2)s1
[1]
  activity: 61.3%
[2]
  activity: 63.3%

## Cc1ccc(-c2nc(-c3ccncc3)no2)c(Cl)c1
[1]
  activity: 63%
[2]
  activity: 57.1%

## O=C(COc1ccc(CO)cc1Cl)Nc1ccc(F)cc1
[1]
  activity: 44.5%
[2]
  activity: 47.6%

## Cn1cc([N+](=O)[O-])c(C(=O)Nc2nc(-c3ccc(Cl)cc3)cs2)n1
[1]
  activity: 97.3%
[2]
  activity: 98.7%

## N=NC(=O)c1ccccc1Nc1c(O)[nH]c2ccccc12
[1]
  activity: 93.5%
[2]
  activity: 92.1%

## CCC[C@H](CN[C@@H](CNC)[C@H](C)CC)NCCc1cc(C(F)(F)F)cc(C(F)(F)F)c1
[1]
  activity: 65.7%
[2]
  activity: 96.1%

## COc1ccc(-c2ccc3ccccc3n2)cc1
[1]
  activity: 32.4%
[2]
  activity: 16%

## Cc1ccsc1C(=O)Nc1ccc2c(c1)OCCO2
[1]
  activity: 53.2%
[2]
  activity: 45.1%

## CN1CCN(C(=O)C2=NOC3(C2)C(=O)Nc2ccccc23)CC1 (stereo unspecified)
[1]
  activity: -0.15%
[2]
  activity: 70.2%

## CC(C)(C)c1ccc(-c2noc(CCC(=O)N3CCOCC3)n2)cc1
[1]
  activity: 66.5%
[2]
  activity: 64.2%

## S=c1nc[nH]c2c1ncn2C1CCCO1 (stereo unspecified)
[1]
  activity: 17.8%
[2]
  activity: 47.4%

## Cc1ccc(/C=N/NC(=O)c2cc(C)oc2C)cc1
[1]
  activity: 45.1%
[2]
  activity: 55%

## Cc1cc(=O)[nH]c2nnc(-c3ccc(Cl)cc3)n12
[1]
  activity: 82.2%
[2]
  activity: 78.6%

## Cc1ccc(-c2nnc(NC(=O)c3ccco3)o2)c(C)c1
[1]
  activity: 70.7%
[2]
  activity: 58.6%

## CCCc1cc(=O)[nH]c(SCC(=O)c2c(N)n(CC(C)C)c(=O)n(C)c2=O)n1
[1]
  activity: 80.5%
[2]
  activity: 83.7%

## O=C(NOCc1ccccc1)c1ccc(Cl)cc1Cl
[1]
  activity: 62.6%
[2]
  activity: 55.5%

## O=C(Nc1ccccn1)c1ccc(-c2ccccc2)cc1
[1]
  activity: 87.6%
[2]
  activity: 88.4%

## CCn1cc(Cl)c(C(=O)Nc2ccc3c(c2)OCCO3)n1
[1]
  activity: 39.5%
[2]
  activity: 34.1%

## COc1ccc2oc(-c3ccc(NC(=O)c4ccc(N5CCOCC5)c([N+](=O)[O-])c4)cc3)nc2c1
[1]
  activity: 52%
[2]
  activity: 24.4%

## COc1ccc(Cn2c(SCc3cc(C)ccc3C)nc3cc(OC)c(OC)cc3c2=N)cc1
[1]
  activity: 94.9%
[2]
  activity: 97.8%

## CCOC(=O)c1nnn2c1nc(Nc1cccc(C(F)(F)F)c1)c1ccccc12
[1]
  activity: 8.35%
[2]
  activity: 52.4%

## COc1ccc(/C=C\c2nc(=O)c3ccccc3o2)cc1
[1]
  activity: 72%
[2]
  activity: 69.6%

## Cc1nc(SCC(=O)Nc2nccs2)c(C#N)c(C)c1C
[1]
  activity: 90.8%
[2]
  activity: 92.1%

## Cc1ccc(C2=NS(=O)(=O)N(C)C(C(=O)NCc3cccs3)=C2)cc1
[1]
  activity: 5.95%
[2]
  activity: 0.8%

## C#CCN(C[C@@H]1[C@@H](OC(=O)NCC2CCCCC2)[C@@H](OC(=O)NCC2CCCCC2)Cn2c(=O)ccc(=O)n21)S(=O)(=O)c1ccc(C)cc1
[1]
  activity: 97.7%
[2]
  activity: 98.3%

## O=[N+]([O-])c1ccc(/C=C/c2ccc3ccccc3n2)cc1
[1]
  activity: 70.2%
[2]
  activity: 68.5%

## CCCCCCCCCCn1ccc(=N)cc1
[1]
  activity: 84%
[2]
  activity: 68.3%

## N#Cc1ccc(NC(=O)Nc2ccc(Cl)cc2)cc1
[1]
  activity: 81%
[2]
  activity: 65.3%

## COc1ccc(/C(N)=N/OC(=O)c2ccc(OC)c([N+](=O)[O-])c2)cc1OC
[1]
  activity: 92.1%
[2]
  activity: 84.7%

## COc1ccc(/C(N)=N/OC(=O)CC2CCCCC2)cc1OC
[1]
  activity: 83.4%
[2]
  activity: 78.2%

## N/C(=N\OC(=O)COc1ccc(Br)cc1Cl)c1ccccn1
[1]
  activity: 38.2%
[2]
  activity: 47.5%

## O=C(C[C@H]1C/C=C\C[C@H](NC(=O)OCC2c3ccccc3-c3ccccc32)C(=O)OC[C@H](Cc2ccccc2)NC1=O)N[C@H](CO)Cc1ccccc1
[1]
  activity: 11.8%
[2]
  activity: -2.65%

## Cc1nc(=S)c2c([nH]1)-c1ccccc1CC21CCCCC1
[1]
  activity: 92%
[2]
  activity: 76.4%
